EP2 antag = inhibitors of human EP2 prostaglandin E2 receptor. inhibition, % at 25 µM. C6 glioma cells expressing human EP2, cAMP TR-FRET; cells stimulated with saturating PGE2. hit rate 0.52% among 260,000. P43116;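 active = percent inhibition above 40 after rounding to a whole number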;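 also: rat C6 glioma host cells with rolipram phosphodiesterase inhibitor present; the protocol text gives 20 µM as final concentration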
Target sequence (P43116 whole entry, looked up): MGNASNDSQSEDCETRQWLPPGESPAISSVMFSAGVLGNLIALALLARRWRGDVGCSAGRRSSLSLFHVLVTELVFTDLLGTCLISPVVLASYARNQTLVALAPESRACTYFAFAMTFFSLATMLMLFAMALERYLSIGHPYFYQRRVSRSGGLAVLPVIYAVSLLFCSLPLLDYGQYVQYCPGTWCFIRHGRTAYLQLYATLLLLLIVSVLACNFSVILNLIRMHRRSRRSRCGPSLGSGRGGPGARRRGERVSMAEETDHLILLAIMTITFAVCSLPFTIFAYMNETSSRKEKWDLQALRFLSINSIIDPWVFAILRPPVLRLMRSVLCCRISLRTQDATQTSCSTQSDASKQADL
S1P3 antag = S1P3 (human) receptor antagonism; Q99500; inhibition, % at 4.98 µM; hit rate 0.27% among 170,000; CHO S1P3 NFAT-BLA reporter, FRET fluorescence, antagonist mode;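 active = inhibition above the plate cutoff, the mean inhibition of test wells on that plate plus 3 SD, cut at about 28% in these data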;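 also: cells challenged with S1P at its EC80 of 0.8 µM; blue over green emission ratio from cleaved BLA substrate after 4 h stimulation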
Pf gametocyte = inhibitors of late stage P. falciparum gametocyte viability | P. falciparum stage V gametocytes, ATP luminescence, 24 h | inhibition, % at 10.9 µM | hit rate 0.065% among 150,000;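 active = inhibition above the mean plus 3 SD of compounds within the control limits, set per campaign, cut at about 38% in these data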
S1P4 agonist = activates the human S1P4 receptor; O95977; S1P4-expressing cell line, agonist reporter assay; activation, % at 4.98 µM; hit rate 0.35% among 220,000; AID 1509; in the data active = activation above about 11%
EP2 mod = modulates human prostaglandin E2 receptor EP2 signaling. P43116. AID 940. induction, % at 25 µM. EP2-expressing cells, cAMP HTRF FRET, PGE2 co-stimulation. hit rate 0.83% among 260,000;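 active = compounds whose cAMP rise, as percent of the full-agonist control response, exceeds 60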;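 also: rat C6 glioma line stably carrying human EP2 under a CMV promoter; the protocol text gives 20 µM as final concentration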
S1P4 antag = blocks the human S1P4 receptor; S1P4-expressing cells, antagonist mode, reporter read-out; inhibition, % at 4.98 µM; hit rate 0.26% among 220,000; AID 1510; in the data active = inhibition above about 29%
Large screens that a line does not name were inactive. The list is not random: actives were taken first. Their share in the collection is about 1.9%.

COc1ccc(C)cc1NC(=O)N1CCCc2ccccc21	EP2 mod 61
CCOc1ccc(C(=O)Nc2nnc(C(F)(F)F)s2)cc1	none (no result: S1P3 antag, Pf gametocyte, S1P4 agonist, S1P4 antag)
CCc1nnc(NC(=O)C=C(C)C)s1	none (no result: S1P3 antag, Pf gametocyte)
O=c1oc2ccccc2c(O)c1/C=C1\C=Nc2ccccc21	EP2 antag 52 (no result: S1P3 antag, Pf gametocyte)
COC(=O)c1c(NC(=O)c2ccco2)sc(C(=O)Nc2ccccc2F)c1C	none (no result: S1P3 antag, Pf gametocyte, S1P4 agonist, S1P4 antag)
O=S(=O)(c1cccs1)N1CCN(CC(O)COc2cccc(Br)c2)CC1 (stereo not drawn)	none (no result: S1P3 antag)
CCCSc1nc2c(c(=O)[nH]c(=O)n2C)n1C	none (no result: Pf gametocyte)
O=C(CNCC1CCCO1)Nc1ccccc1N1CCCCCC1 (stereo not drawn)	EP2 mod 62 (no result: S1P3 antag, Pf gametocyte)
Nc1nc2ccc(C(=O)Nc3c(Cl)cccc3Cl)cc2s1	none (no result: S1P3 antag, Pf gametocyte, S1P4 agonist, S1P4 antag)
CN(C)S(=O)(=O)c1ccc(-c2csc(N/N=C/c3ccco3)n2)cc1	EP2 antag 47
C=C(C)Cn1c(SCc2ccc(Cl)cc2)nc2c1c(=O)[nH]c(=O)n2C	EP2 mod 71 (no result: S1P3 antag, Pf gametocyte, S1P4 agonist, S1P4 antag)
CC(=O)NC(CSc1cc(C)nc2ccc(Br)cc12)C(=O)O (stereo not drawn)	EP2 mod 64
Cc1nc2ccccc2nc1N1CCCC1	none
CC(=O)c1cccc(Nc2nc(-c3cccc([N+](=O)[O-])c3)cs2)c1	none (no result: S1P3 antag, Pf gametocyte)
Cc1ccc(-c2cc3ccccc3nc2N2CCCC2)cc1	EP2 mod 62 (no result: S1P3 antag, Pf gametocyte)
Cc1cc(C)c2cc(CN(Cc3cccs3)Cc3nnnn3CCc3ccccc3)c(=O)[nH]c2c1	EP2 mod 63 (no result: S1P3 antag, Pf gametocyte, S1P4 agonist, S1P4 antag)
CCOC(=O)N1CCC(N2Cc3cccc(C(=O)Nc4ccc(F)cc4)c3C2=O)CC1	none (no result: S1P3 antag)
CCOCCn1c(SCCCc2ccccc2)nc2c1c(=O)[nH]c(=O)n2C	EP2 mod 62 (no result: S1P3 antag, Pf gametocyte)
C=CCNc1cnn(CC(C)=O)c(=O)c1Br	none (no result: S1P3 antag)
COc1ccc(NC(=S)Nc2cnc3ccccc3c2)c(OC)c1	EP2 antag 44
NS(=O)(=O)c1cc2c(cc1Cl)N[C@H](Cc1ccccc1)NS2(=O)=O	EP2 antag 53 (no result: S1P3 antag, Pf gametocyte, S1P4 agonist, S1P4 antag)
COc1ccc(N2C(=O)CSC23C(=O)N2CCCc4cccc3c42)cc1 (stereo not drawn)	Pf gametocyte 42
CC(C)(C)c1ccc(C(=O)Nc2ncn[nH]2)cc1	none
Cc1nc2sc3c(c2c2nn(CC(=O)NC(C)C)c(=O)n12)CCC(C)C3 (stereo not drawn)	none (no result: EP2 antag, S1P3 antag, Pf gametocyte, S1P4 agonist, S1P4 antag)
C=CCc1cccc2cc(C(=O)Nc3ccc(CC(=O)O)cc3)c(=O)oc12	none
O=C1C(N2CCOCC2)=C(n2nnc3ccccc32)C(=O)c2ccccc21	EP2 antag 40 (no result: S1P3 antag, Pf gametocyte)
COc1cc2cc(CN(Cc3cccnc3)C(=O)NC3CCCCC3)c(=O)[nH]c2cc1OC	none (no result: S1P3 antag, Pf gametocyte, S1P4 agonist, S1P4 antag)
COc1ccc(C2=NN(CC(=O)N(C)C)C(=O)c3cc4ccccc4n3C2)cc1	none (no result: EP2 antag, S1P3 antag, Pf gametocyte, S1P4 agonist, S1P4 antag)
CNC(=O)/C(C#N)=c1\s/c(=C/C(=O)OC)c(=O)n1-c1ccccc1	none (no result: S1P3 antag, Pf gametocyte)
COc1cccc(C2/C(=C(\O)c3ccc4c(c3)OCCO4)C(=O)C(=O)N2CCCN(C)C)c1OC (stereo not drawn)	S1P4 agonist 38 (no result: EP2 antag, S1P3 antag, Pf gametocyte, EP2 mod)
Cn1c(CN2CCCC2)nc2cc(NC(=O)COc3ccccc3)ccc21	none (no result: S1P3 antag)
N/C(=N\OC(=O)COc1ccc2ccccc2c1Br)c1ccccn1	EP2 mod 62
Cc1ccc(C(=O)NCCOc2cccc(C)c2)cc1	none
O=C1Cc2ccccc2C(=O)N1OCc1ccc(Cl)cc1	Pf gametocyte 41
Cc1cc(C)c(NC(N)=S)c(C)c1	none
O=C(O)CCCCCCC1C(=O)NC(=O)N1CCC(O)C1CCCCC1 (stereo not drawn)	EP2 mod 106 (no result: Pf gametocyte)
O=C1CSC2(C(=O)N3CCCc4cccc2c43)N1c1cccc(C(F)(F)F)c1 (stereo not drawn)	none (no result: S1P3 antag, Pf gametocyte)
O=C(COc1ccccc1)Nc1ccc(S(=O)(=O)N2CCOCC2)cc1	EP2 antag 52 (no result: Pf gametocyte)
Clc1ccc(-c2cc3ccccc3nc2N2CCOCC2)cc1	none
CCCCCCSc1nc2c(c(=O)[nH]c(=O)n2C)n1C	EP2 mod 64 (no result: Pf gametocyte)
Cc1ncc(-c2ccncc2)c(C2CCN(C(=O)c3cc(CC(C)C)on3)CC2)n1	none (no result: EP2 antag, S1P3 antag, Pf gametocyte, S1P4 agonist, S1P4 antag)
CC(C)(C)c1cc(C(F)(F)F)nc(SCCCNC(=O)c2ccco2)n1	S1P3 antag 59
Cc1cc2c(cc1C)C(O)CC1(CCN(CC(=O)NC3CCCCC3)CC1)O2 (stereo not drawn)	none (no result: S1P3 antag, Pf gametocyte, S1P4 agonist, S1P4 antag)
